The results in this text go back to PubChem BioAssay (NCI).

This is part of a sample that, as a whole, favours compounds with a hit. Of some 83,000 tested, about 20% had one in any assay.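 Results are percent growth after 48 hours of single-concentration exposure. 100 means growth as in untreated cells, lower positive values show inhibition; negative values down to -100 show cell death.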 A number with no mark means an inactive call. Calls of active or inactive are those of the source. How the source made its calls: active means growth percent below 10; inactive means the rest.

Assay in all cases: NCI-60 one-dose screen, 48 h (100 = growth as untreated, 0 = no growth, -100 = all killed)
What all share (details): 10 µM unless noted

In assay [1] the test system is SK-MEL-2 melanoma.
Assay [2] has as its system EKVX NSCLC.
Assay [3] relates to SN12C renal.
In assay [4] the test system is UO-31 renal.
For assay [5], the system named is TK-10 renal.
For assay [6], the system named is ACHN renal.
The subject of assay [7] is CAKI-1 renal.
Assay [8] deals with A498 renal.
The subject of assay [9] is CCRF-CEM leukemia.
Assay [10] deals with MOLT-4 leukemia.

As for `S=c1[nH]nc2ccccn12`, the growth in assay [1] was 95.3%; in assay [2], 102%; in assay [3] it was 106%; in assay [4], 87.7%; in [5], 85.7%; in assay [6], 102%. Besides, the growth is 102% in [7], 100% in assay [8], 101% in [9] and 80.7% in assay [10].
Turning to `Cc1ccsc1-c1ccc2c(c1)COC2(CCCN(C)C)c1ccc(F)cc1` (stereo not given), the growth in assay [1] was 85.4%; in assay [2], 65.6%; in assay [3], 56.7%; in assay [4] it was 39.3%; in assay [5], 73.7%; in [6], 62.1%. Further, the growth in [7] is 38.4%; in assay [8], 86.3%; in [9] it was 39%; in assay [10] it was 27.3%.
Turning to `COc1cc2c(cc1-c1c(C)noc1C)ncc1nc(C3CCC(F)(F)CC3)n([C@@H](C)COC(F)F)c12`, the growth was 71.4% in assay [1]; 43.4% in assay [2]; 58.5% in [3]; 3.65% (active) in assay [4]; 27.1% in assay [5]; 36.5% in assay [6]. The growth in [7] is 24.3%; in assay [8], -12.5% (active); in [9] it was 50.8%; in assay [10], 41.4%.
As to `CC1(C)NCCC[C@]2(C)[C@H]3CC[C@@H]4[C@H]5[C@H](C(=O)/C=C/c6ccccn6)CC[C@]5(CO)CC[C@@]4(C)[C@]3(C)CC[C@@H]12`, the growth in [1] was 108%; in [2], 101%; in assay [3], 62.4%; in [4], 66.8%; in assay [5] it was 176%; in [6], 73.4%. Moreover, the growth was 32.7% in assay [7], 84% in assay [8], 12.3% in assay [9] and 3.77% (active) in assay [10].
For `NCCNc1nc(-c2ccccc2)nc2nc(-c3ccccc3)oc12`, the growth is 107% in assay [1]; 102% in assay [2]; 80.6% in [3]; 69.6% in assay [4]; 119% in assay [5]; 79% in assay [6]. The growth in [7] is 73.9%; in assay [8], 90%; in [9] it was 91.5%; in assay [10], 73.6%.
As to `COc1ccc(OCC(CO)N2CCN(c3ccccc3)CC2)cc1` (stereo not given), the growth in assay [1] is 106%; in assay [2] it was 108%; in assay [3], 97.2%; in assay [4] it was 86.4%; in assay [5] it was 109%; in [6] it was 104%. In addition, the growth was 90.6% in assay [7], 108% in [8], 112% in assay [9] and 116% in assay [10].
`O=C1OC(c2ccc(Cl)c(Cl)c2)=C/C1=C/c1cccc([N+](=O)[O-])c1`: the growth in [1] is 102%; in assay [2] it was 91.8%; in assay [3] it was 93%; in assay [4], 68%; in assay [5], 179%; in [6], 100%. The growth in assay [7] was 91.3%; in [8], 101%; in [9] it was 103%; in assay [10], 103%.
On to `CCN(CC)CCCCCCNc1ccnc2cc(Cl)ccc12`, for which the growth in assay [1] was 128%; in assay [2] it was 76.5%; in assay [3], 84.9%; in assay [4] it was 86.1%; in assay [5], 113%; in assay [6], 111%. Moreover, the growth in assay [7] is 84.2%; in assay [8], 118%; in [9], 113%; in assay [10] it was 101%.
As for `COc1cc(-c2cc3ncccc3c3nc(OCCN(C)C)c4cccnc4c23)cc(OC)c1OC`, the growth in [1] was 19.8%; in [2], 32.8%; in assay [3] it was 2.68% (active); in [4], -70% (active); in [5] it was -82.7% (active); in assay [6] it was -74.5% (active). Also, the growth in assay [7] was -37.3% (active); in [8], -72.6% (active); in assay [9] it was 14.5%; in assay [10] it was 2.03% (active).
`COc1ccc(OC)c(-c2c(C#N)c(-c3ccco3)nc3c2c(-c2ccccc2)nn3-c2ccccc2)c1`: the growth was 99.4% in assay [1]; 87.1% in assay [2]; 94.6% in [3]; 84.1% in assay [4]; 98% in assay [5]; 96.4% in assay [6]. Further, the growth is 82.3% in assay [7], 98.5% in assay [8], 94.1% in assay [9] and 96.3% in [10].
On to `Cc1nn(-c2ccc(Cl)cc2)c(=O)n1CCn1cnc2ccccc21`, for which the growth is 109% in [1]; 102% in assay [2]; 105% in assay [3]; 90.8% in assay [4]; 108% in assay [5]; 109% in assay [6]. Also, the growth in assay [7] is 95.8%; in assay [8], 95.6%; in assay [9], 106%; in assay [10], 100%.
As to `CCN(CC)CCCCCNc1cc(OC(=O)c2ccccc2)cc2cccnc12`, the growth was 140% in assay [1]; 102% in assay [2]; 95% in assay [3]; 92.5% in [4]; 145% in assay [5]; 96.6% in assay [6]. Further, the growth was 91% in assay [7], 81.1% in assay [8], 93.9% in assay [9] and 55.4% in [10].
With `c1ccc2c(-c3nc(-c4c[nH]c5ncccc45)cs3)c[nH]c2c1`, the growth is 102% in assay [1]; 80.5% in assay [2]; 76.7% in assay [3]; 52.5% in [4]; 120% in assay [5]; 97.3% in assay [6]. Also, the growth was 98.7% in [7], 91.8% in assay [8], 75.4% in assay [9] and 85.6% in [10].
As to `COC(=O)[C@]12CC[C@@H](C)[C@H](C)[C@@H]1C1=CC[C@@H]3[C@@]4(C)C[C@@H](OC(C)=O)[C@H](O)[C@@](C)(COC(C)=O)[C@@H]4[C@H](O)C[C@@]3(C)[C@]1(C)CC2`, the growth in [1] was -73.6% (active); in assay [2], -88.8% (active); in [3], -69.9% (active); in assay [4] it was -81.6% (active); in assay [5], -86.5% (active); in assay [6] it was -91.9% (active). The growth in assay [7] is -88.2% (active); in assay [8], -94.4% (active); in [9] it was -54.3% (active); in assay [10], -34.3% (active).
As for `CCC(CC)C(=O)OC(C)COc1ccc(C(C)(C)C)cc1` (stereo not given), the growth in [1] was 101%; in [2] it was 105%; in [3], 99.4%; in assay [4] it was 97.3%; in assay [5] it was 97%; in assay [6], 102%. The growth in assay [7] is 98.8%; in [8], 87.8%; in [9], 93%; in assay [10], 82.7%.
On to `Cc1cc(C)c(NC(=O)c2sc3nc4c(cc3c2N)CCCC4)c(C)c1`, for which the growth in assay [1] is 16.8%; in [2], 76.7%; in assay [3], 50%; in assay [4], 62.1%; in [5], 64.7%; in assay [6], 55.8%. The growth in assay [7] is 53.1%; in [8], 12.7%; in assay [9], 20.4%; in assay [10], 29.9%.
`CCN(CC)C(=O)CCCCCn1c2ccccc2c2c3c(c4c5ccccc5[nH]c4c21)C(=O)N(O)C3=O`: the growth was 61.4% in assay [1]; 64.1% in assay [2]; 33.2% in assay [3]; -50.7% (active) in assay [4]; 68.3% in assay [5]; -64.8% (active) in assay [6]. For the same molecule, the growth in assay [7] was -59% (active); in assay [8], 69.1%; in [9] it was 21.3%; in [10] it was -0.333% (active).
Consider `CN1CCN(c2ccc3nc(-c4[nH]ncc4Nc4ncnc5[nH]ccc45)[nH]c3c2)CC1`, for which the growth in assay [1] is -27.8% (active); in assay [2] it was 2.05% (active); in [3], 2.59% (active); in [4] it was -9.13% (active); in [5] it was -9.08% (active); in assay [6], 0.294% (active). Besides, the growth in assay [7] is 1.7% (active); in [8], -45.7% (active); in assay [9] it was 4.45% (active); in assay [10] it was -13.6% (active).
In the case of `COc1cc(NC(C)CN(CC(C)C)C(C)C)c2ncccc2c1` (stereo not given), the growth is 113% in assay [1]; 105% in assay [2]; 104% in [3]; 87.6% in assay [4]; 120% in assay [5]; 99.3% in assay [6]. In addition, the growth in assay [7] is 98.6%; in assay [8], 97.6%; in assay [9], 114%; in [10], 96.6%.
On to `CC1(n2nnnc2N2CCCN(c3ncccc3N)CC2)CCC1`, for which the growth in assay [1] is 110%; in [2] it was 97.5%; in [3] it was 95.7%; in assay [4], 92.4%; in assay [5], 99%; in assay [6], 99.2%. Also, the growth in assay [7] was 90.7%; in assay [8], 93.3%; in [9], 103%; in [10], 99.3%.
Turning to `CC(C)c1cc(C(=O)O)c(O)c(C(C)C)c1.CC(C)c1cc(C(=O)O)c(O)c(C(C)C)c1.[Mn]`, the growth in assay [1] was 118%; in [2], 102%; in assay [3], 101%; in [4], 85.5%; in [5], 106%; in assay [6] it was 103%. The growth in [7] was 100%; in assay [8] it was 126%; in assay [9] it was 95.1%; in assay [10], 99.2%.
Turning to `CC(C)=CCC[C@](C)(O)[C@H]1CC[C@]2(C)[C@@H]1CC[C@@H]1[C@@]3(C)C/C(=C/c4ccc(Br)cc4)C(=O)C(C)(C)[C@@H]3CC[C@]12C`, the growth in [1] is 113%; in [2], 94.3%; in assay [3], 88%; in assay [4], 70.4%; in assay [5], 130%; in assay [6], 98.1%. Moreover, the growth is 64.7% in assay [7], 80.8% in assay [8], 83.4% in [9] and 84.1% in [10].
As to `CC(=O)OC[C@]12CC[C@@H](/C(C)=N/O)[C@@H]1[C@H]1CC[C@@H]3[C@@]4(C)CCCNC(C)(C)[C@@H]4CC[C@@]3(C)[C@]1(C)CC2`, the growth in assay [1] was 94.5%; in [2], 84.6%; in [3], 75.3%; in assay [4], 61.2%; in assay [5] it was 82.4%; in [6], 88%. Moreover, the growth in [7] is 36.7%; in [8] it was 59.3%; in assay [9] it was 52.1%; in assay [10] it was 35.6%.
On to `Brc1ccc2[nH]cc(-c3nc(-c4c[nH]c5ncccc45)cs3)c2c1`, for which the growth was 36.3% in assay [1]; 43.9% in [2]; 49.8% in assay [3]; 19.2% in [4]; 30.1% in [5]; 15.9% in [6]. The growth in assay [7] is 7.49% (active); in [8] it was 43.6%; in [9], 29.7%; in assay [10] it was 18.4%.
As to `Cc1cc2nc3c4cc(Cl)ccc4n(CCN(C)C)c3nc2cc1C`, the growth in assay [1] was 43.6%; in assay [2], 20.4%; in [3], 17.7%; in assay [4], -45% (active); in [5], 19.4%; in assay [6], -10% (active). In addition, the growth was -7.17% (active) in [7], 73.9% in assay [8], 24.6% in [9] and 2.26% (active) in [10].
With `CN(C)CCCC1(c2ccc(F)cc2)OCc2cc(-c3ccc(C(F)(F)F)nc3)ccc21` (stereo not given), the growth was 94.2% in assay [1]; 76.1% in assay [2]; 75.1% in assay [3]; 55.5% in [4]; 82.4% in [5]; 83.1% in assay [6]. Moreover, the growth in [7] was 55.4%; in assay [8], 89.8%; in assay [9], 69.1%; in [10] it was 53.6%.
